Bim-Mcl-1 – inhibitors of Bim peptide binding to Mcl-1, primary screen, biochemical, bead-based flow cytometry, multiplex. AID 1009, 2008. 190,000 compounds, 0.1% hits. Bim peptide-Mcl-1 binding. inhibition, % at 10 µM; in the data active means inhibition above about 40%;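 further: 0% = no compound tracer wells and 100% = peptide blocker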
Target sequence (Q07820 whole entry, looked up): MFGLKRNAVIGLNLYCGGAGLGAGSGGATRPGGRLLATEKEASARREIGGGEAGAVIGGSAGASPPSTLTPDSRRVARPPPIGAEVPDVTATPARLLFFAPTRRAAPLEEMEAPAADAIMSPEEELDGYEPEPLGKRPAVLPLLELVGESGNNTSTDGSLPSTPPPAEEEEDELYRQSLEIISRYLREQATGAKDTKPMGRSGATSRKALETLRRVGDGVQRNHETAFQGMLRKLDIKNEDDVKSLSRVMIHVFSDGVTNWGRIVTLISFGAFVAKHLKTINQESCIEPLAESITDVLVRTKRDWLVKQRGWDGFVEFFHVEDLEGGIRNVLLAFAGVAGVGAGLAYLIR
14-3-3 Bad inh – inhibitors of 14-3-3 zeta/Bad binding, primary screen, biochemical, TR-FRET, bovine 14-3-3 zeta; TR-FRET 14-3-3zeta/Dy647-pBad peptide displacement, 1 h; 14-3-3 protein zeta/delta (Bos taurus), P63103; inhibition, % at 21.7 µM; 220,000 compounds, 0.71% hits;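 active means inhibition above about 70%, limit read from the data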;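 further: 0% = full 14-3-3 plus peptide FRET controls and 100% = background without 14-3-3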
Target sequence (P63103 whole entry, looked up): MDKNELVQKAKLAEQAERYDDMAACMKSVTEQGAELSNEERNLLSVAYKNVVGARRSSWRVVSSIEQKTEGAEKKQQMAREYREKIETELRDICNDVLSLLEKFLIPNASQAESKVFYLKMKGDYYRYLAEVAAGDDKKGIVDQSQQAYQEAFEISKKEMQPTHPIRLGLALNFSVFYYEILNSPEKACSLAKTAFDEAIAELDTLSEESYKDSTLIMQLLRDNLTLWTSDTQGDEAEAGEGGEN
Mcl1 Noxa PPI – Mcl-1/Noxa binding inhibitors, primary screen, biochemical, TR-FRET, 1536-well. inhibition, % at 21.7 µM. Induced myeloid leukemia cell differentiation protein Mcl-1 (Homo sapiens), Q07820. AID 1022, 2008. 220,000 compounds, 1.5% hits. TR-FRET Mcl-1/Noxa peptide binding, 2 h;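 active means compounds that cut the protein-peptide binding signal by more than 50% relative to plate controls in a single-dose test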;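 further: His-tagged Mcl-1 with rhodamine Noxa BH3 peptide and terbium anti-His antibody; 0% = Mcl-1 plus Noxa peptide wells and 100% = peptide-only wells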
Hck Nef HTS – inhibitors of Nef-activated human Hck kinase, primary screen, biochemical, Z-Lyte FRET, 384-well, Hck-YEEI. Tyrosine-protein kinase HCK (Homo sapiens), P08631. Recombinant Hck-YEEI plus Nef, Z-Lyte FRET kinase assay. inhibition, % at 20 µM. 220,000 compounds, 0.68% hits;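 active means Hck-Nef kinase inhibition above about 50%, limit read from the data; inactive means inhibition below that limit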;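 further: 0% = DMSO with Hck plus Nef and 100% = Hck alone without Nef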
Pf gametocyte – late stage P. falciparum gametocyte viability inhibitors, primary screen, ATP luminescence, HTS; inhibition, % at 10.9 µM; 150,000 compounds, 0.065% hits; P. falciparum stage V gametocytes, 24 h;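 active means inhibition above the mean plus 3 SD of compounds within the control limits, set per campaign, cut at about 38% in these data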;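 further: 0% = DMSO wells and 100% = medium only without gametocytes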
Mcl1 Bid PPI – Mcl-1/Bid binding inhibitors, primary screen, biochemical, TR-FRET, 1536-well; inhibition, % at 21.7 µM; TR-FRET Mcl-1/Bid-Dy647 peptide binding; 220,000 compounds, 0.97% hits; Induced myeloid leukemia cell differentiation protein Mcl-1 (Homo sapiens), Q07820; AID 1021, 2008;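 active means compounds that cut the binding signal by more than half at the single screening dose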;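 further: His-tagged Mcl-1 with europium anti-His antibody binding Bid BH3 peptide; 0% = Mcl-1 plus peptide wells and 100% = peptide-only wells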
* = called active by the depositor; · = no result shown. Shown are actives, neighbours in structure and some others; about 2.9% of the full set was active somewhere.

SMILES | Bim-Mcl-1 | 14-3-3 Bad inh | Mcl1 Noxa PPI | Hck Nef HTS | Pf gametocyte | Mcl1 Bid PPI
Cc1cc(=O)c2ccc(C(F)(F)F)cc2[nH]1 | · | 57 | 30 | 14 | -8 | 83*
COc1ccccc1N(CC(=O)Nc1cccnc1)S(C)(=O)=O | 0 | 6 | -13 | 2 | · | 4
Cc1cccc(-c2nc(Nc3ccc(N4CCOCC4)cc3)c3ccccc3n2)c1 | 2 | -15 | 82* | 12 | 6 | 25
CCN1CCN(Cc2cccc(Oc3ccc(Cl)cc3)c2)CC1 | -2 | 69 | 11 | -2 | 0 | 13
CC(NC(=O)CCc1nnc(CCCc2ccccc2)o1)c1ccccc1 (centres undefined) | 0 | -10 | -12 | 17 | 50* | 6
COc1ccc(S(=O)(=O)/N=C2/C=CC(=O)C(C)=C2C)cc1 | 0 | 15 | 67* | 1 | · | -59
Cc1oc2c(O)c(O)ccc2c(=O)c1-c1cnn(-c2ccccc2)c1 | 0 | -10 | 56* | 3 | 9 | -54
CC(=O)c1cc2cc(O)ccc2o1 | 3 | 4 | -5 | 73* | 9 | 0
C#CCn1c(=NC(=O)c2ccc(S(=O)(=O)N3CCc4ccccc4C3)cc2)sc2cc(S(N)(=O)=O)ccc21 | -3 | 59 | -51 | 27 | · | 22
CCN(c1ccccc1)S(=O)(=O)c1ccc(Cl)c(NC(=O)COC(=O)c2ccc[nH]c2=O)c1 | · | -8 | 11 | 17 | -2 | -14
Cc1cc(SCCOc2ccc(Br)cc2)nc(N)n1 | -6 | 5 | 24 | 1 | · | 3
COc1ccccc1/C=C(/NC(=O)c1ccc(Cl)cc1Cl)C(=O)O | -2 | 85* | 4 | -3 | · | -33
Cc1ccc(CNC(=O)CO/N=C/c2ccc3c(c2)OCO3)cc1 | -4 | 5 | 16 | 6 | · | -2
NC(=O)c1oc2ccc(Cl)cc2c1NC(=O)CN1CCOCC1 | 0 | 0 | -6 | 1 | · | 8
Cc1cc(NS(=O)(=O)c2ccc(NC(=O)c3cc4ccccc4o3)cc2)no1 | 1 | 17 | 2 | 3 | · | 3
Cc1nnc(NC(=O)CCSc2ccc(Cl)cc2)s1 | -1 | -3 | 9 | -4 | 9 | -25
Clc1cc(Br)ccc1OCCn1ccnc1 | -3 | 78* | 41 | 0 | 6 | 28
C=CCSc1ncnc2c1oc1nc3c(cc12)COC(C)(C)C3 | · | -13 | 5 | 10 | 4 | 2
C=CCNC(=O)c1cc(Cl)ccc1[N+](=O)[O-] | -1 | -1 | 7 | 1 | 0 | 1
Cc1c(C(=O)O)cccc1-n1c(C)cc(/C=N/Nc2ccc([N+](=O)[O-])cn2)c1C | · | -6 | 20 | 62* | 0 | -59
CCOc1cc(CNCc2cccs2)cc(Br)c1OCC | 0 | 40 | 4 | 0 | · | -5
CCOC(=O)C1CCCN(C(=O)CSCc2ccccc2)C1 (centres undefined) | -2 | 84* | -2 | 0 | · | -7
Cc1ccc(-n2c(SCC(=O)O)nc3sc4c(c3c2=O)CC(C)(C)SC4)cc1 | · | · | · | · | -7 | ·
O=c1ccc(Oc2nc(N3CCCCC3)nc(N3CCCCC3)n2)n[nH]1 | 1 | 74* | 4 | 2 | · | -41
O=C(Nc1cccc(-c2cn3ccccc3n2)c1)c1cc2ccccc2oc1=O | 2 | 64 | 59* | 3 | · | 60*
SMILES | Bim-Mcl-1 | 14-3-3 Bad inh | Mcl1 Noxa PPI | Hck Nef HTS | Pf gametocyte | Mcl1 Bid PPI
Oc1c(C(c2cccs2)N2CCN(c3ccccc3)CC2)ccc2cccnc12 (centres undefined) | -6 | 50 | 85* | 1 | · | 65*
Cc1ccc(NC(=O)C2CC(=O)N(C(C)C)C2)cc1Cl (centres undefined) | 0 | 8 | 11 | 9 | · | -8
Cc1oc2cc(O)cc(C)c2c(=O)c1-c1cnn(-c2ccccc2)c1 | -2 | 59 | -12 | 22 | -7 | 14
OC(COCC1COc2ccccc2O1)CN1CCc2ccccc2C1 (centres undefined) | 3 | 13 | 12 | 2 | 10 | 12
CCOC(=O)/C(=C\c1ccccc1)NC(=O)c1ccccc1 | · | 5 | 6 | 13 | -3 | -7
COc1ccc(/C=N/Nc2snc(SC)c2C#N)cc1OC | 0 | 22 | 67* | 6 | · | 19
COc1ccc(CNCc2cccn2C)cc1 | · | · | · | · | -15 | ·
CCOC(=O)c1c(NCc2ccc3c(c2)OCO3)c2ccccc2[nH]c1=O | 0 | -4 | 8 | 2 | -17 | 2
CCOC(=O)C1=C(C)NC(=O)C(C(N)=O)C12CCCC2 (centres undefined) | -3 | -3 | 11 | 1 | 17 | -17
COC(=O)c1ccc(COC(=O)c2ccc(CS(=O)(=O)c3ccc(C)cc3)cc2)cc1 | 0 | 8 | -1 | 9 | -5 | 81*
CN(CC(=O)Nc1ccc(Cl)c(C(F)(F)F)c1)C(=O)/C=C/c1ccco1 | -4 | -6 | 7 | -4 | 57* | -31
CC(=O)c1c(C)[nH]c(C(=O)OCC(=O)N2CCN(S(=O)(=O)c3ccc(C)cc3C)CC2)c1C | -2 | -13 | -20 | 7 | 10 | -34
Cc1nc(NCCc2cnc[nH]2)c2oc3ccccc3c2n1 | 0 | · | · | 5 | 30 | ·
CC(NS(=O)(=O)c1cccc(Cl)c1)C(=O)N(C)C1CCN(C)CC1 (centres undefined) | 1 | -10 | 53* | 24 | 22 | -14
O=C1/C(=C\c2ccc(O)cc2)SC(=S)N1/N=C/c1ccc(O)cc1 | · | 15 | 79* | 5 | 15 | 24
O=[N+]([O-])c1ccccc1S(=O)(=O)N1CCN(CC2CC=CCC2)CC1 (centres undefined) | 0 | 21 | 27 | 4 | 24 | 5
CCN(c1ccc(NC(=O)COC(=O)c2cc3ccccc3oc2=O)cc1)C(C)C | -3 | 10 | 86* | 10 | -11 | -25
Cc1nc(C(=O)NCCC(C)C)sc1C1(C)CC(c2ccccc2)=NO1 (centres undefined) | · | 1 | 10 | 26 | -5 | -43
CCN1CCN(c2cc(=O)n(-c3cc(Cl)ccc3C)c(=O)[nH]2)CC1 | 1 | -12 | 7 | 0 | · | -48
CNC(=O)CC1C(=O)N(c2ccc(OC)cc2)C(=S)N1NC(=O)c1cccc(F)c1 (centres undefined) | · | -3 | -3 | -5 | 14 | 99*

Screening data from PubChem.
